These results are taken from PubChem BioAssay (NCATS).

Test [1] concerns the target DNA polymerase III PolC-type (Bacillus subtilis (strain 168)) (UniProt P13267). Briefly: qHTS Validation Assay for the Inhibitors of DNA Replication in Gram-Positive Bacteria (AID 485295).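 Note: PicoGreen fluorescence of double-stranded DNA made on primed circular M13 template.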 The gist of the method:
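Reconstituted B. subtilis holoenzyme (Pol III, beta clamp, SSB, primase) was preincubated with compound at room temperature, then given single-stranded circular M13Gori plus dNTPs and NTPs. EDTA-containing PicoGreen stopped the reaction, and dsDNA product was read by fluorescence.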
(In general: Quantitative high-throughput screening tests each substance at several concentrations.)

For test [2], the target named is Tumor susceptibility gene 101 protein (Homo sapiens) (UniProt Q99816). Put plainly: qHTS Validation Assay for Iinhibitors of HIV-1 Budding by Blocking the Interaction of PTAP/TSG101 (AID 485342; calls by dose curve). The essentials:
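Tsg101 binding domain (10 uM final) in pH 7.5 HEPES/NaCl/Tween 20/EDTA/TCEP buffer was mixed with pin-transferred compounds, then FITC-labeled PTAP peptide (50 nM final) was added; after 20 min at r.t., fluorescence polarization was read.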

Test [3] in a line: qHTS Validation Assay to Find Inhibitors of Chronic Active B-Cell Receptor Signaling (AID 485345; active = well fitted curve in the direction sought with a large enough effect in the main read-out, with a control signal flat, not every such curve was filed as active). The gist of the method:
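TMD8 ABC-DLBCL cells with dox-inducible green luciferase–IκBα fusion and red native luciferase; compounds 46 uM–3 nM, 4 h at 37C with doxycycline in 0.5% FBS IMDM. Green/red ratio normalized to basal and 10 uM MG-132.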

A short description of test [4]: Quantitative high throughput screen for delayed death inhibitors of the malarial parasite plastid, 48 hour incubation (AID 488752). Note: nearly all actives have a fitted effect of over 65% in size. Note: potency is the fitted concentration of half-maximal effect. The gist of the method: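 One-generation (48 h) growth assay: a decrease in luciferase signal from an integrated reporter in P. falciparum-infected red cells (0.1% parasitemia, 2% hematocrit) after compound exposure at 37 C indicates parasite inhibition.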

The target of test [5] is Thioredoxin reductase 1, cytoplasmic (Rattus norvegicus) (UniProt O89049). Put plainly: qHTS Assay for Substrates of Mammalian Selenoprotein Thioredoxin Reductase 1 (TrxR1) (AID 488772).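 Note: a drop in NADPH fluorescence below the no-compound background marks a TrxR1 substrate.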 The essentials: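 In this dual-purpose format, potential substrates are identified from the first fluorescence read after selenite addition, not from the 8-minute delta. Rat enzyme is preincubated with NADPH and then with compound at ~22 deg C.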

The target is the same in test [6]. Put plainly: qHTS Assay for Inhibitors of Mammalian Selenoprotein Thioredoxin Reductase 1 (TrxR1) (AID 488773). Note: nearly all actives have a fitted effect of over 40% in size. Note: potency is the fitted concentration of half-maximal effect. Particulars: Potency: inhibition. The essentials:
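Inhibition is scored from the loss of NADPH fluorescence between first and last reads of an 8-min kinetic run. Selenite (400 uM) was the substrate, added after 15 min compound preincubation at room temperature.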

Test [7] has as its target M-phase phosphoprotein 8 (Homo sapiens) (UniProt Q99549). Briefly: qHTS Validation Assay for Inhibitors for MPP8 Chromodomain Interactions with Methylated Histone Tails (AID 488949).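 Note: AlphaScreen signal from MPP8 chromodomain bound to biotinylated H3K9me3 peptide; top concentration of the series differs between compounds; nearly all actives have a fitted effect of over 55% in size.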 The essentials:
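MPP8 (50 nM) was preincubated with biotinylated H3(1-18)K9me3 peptide (50 nM) in PBS pH 7.4, 0.01% Tween-20 for 30 min at room temperature, then with compounds for 30 min; binding was detected by AlphaScreen.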

Test [8] deals with Chromobox protein homolog 1 (Homo sapiens) (UniProt P83916). Briefly: qHTS Validation Assay for Inhibitors of HP1-beta Chromodomain Interactions with Methylated Histone Tails (AID 488953).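 Note: loss of AlphaScreen luminescence from HP1-beta binding biotinylated H3K9me3 peptide; nearly all actives have a fitted effect of over 50% in size.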 The essentials:
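AlphaScreen proximity signal from streptavidin donor and nickel chelate acceptor beads (final 10 ug/mL) after 30 min dark incubation. Compounds had 30 min at room temperature with preformed complex of 50 nM HP1-beta and 50 nM b-H3(1-18)K9me3 in PBS pH 7.4 with 0.01% Tween-20.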

Test [9] has as its target Methanococcus maripaludis chaperonin (MmCpn) (UniProt Q6LX38). Briefly: High-Throughput Screening for Modulators of Cytosolic Chaperonin Activity: MmCpn Primary Screen (AID 488978).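 Note: 50 nM MmCpn enzyme hydrolysing 30 µM ATP at 37 °C.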 The essentials: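 MmCpn (50 nM final) was preincubated with compound 5 min at RT, then 30 uM ATP (final) was added and the reaction ran 10 min at 37C. ADP produced was detected by Transcreener HTRF (ex 320 nm; em 590/665 nm).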

Test [10] addresses Transient receptor potential cation channel subfamily V member 1 (Homo sapiens) (UniProt Q8NER1). Briefly: HTS Assay for Compounds that Act as Enhancers of the Vanilloid Receptor 1 (AID 488979). The gist of the method: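 TRPV1-expressing cells loaded with Fluo-8 calcium dye; compounds added and calcium influx read kinetically for 3 min (agonist phase), then capsaicin at EC20 added and read 2 min more for enhancement. Fluorescence ex 480/em 520 nm.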

Test [11] deals with Thyrotropin receptor (Homo sapiens) (UniProt P16473). Put plainly: qHTS Assay for Antagonists of the Thyroid Stimulating Hormone Receptor (AID 488980). The gist of the method:
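HEK293 cells transfected with human TSHR, suspended in HEPES-buffered HBSS with 70 uM RO 20-1724, were treated with compounds plus TSH at EC80 (4 nM final). cAMP was measured by competitive HTRF (cryptate anti-cAMP antibody, cAMP-d2 acceptor).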

In test [12] the target is D(1A) dopamine receptor (Homo sapiens) (UniProt P21728). Put plainly: HTS Assay for Allosteric Agonists of the Human D1 Dopamine Receptor: Primary Screen for Agonists (AID 488981). Note: potency is the fitted concentration of half-maximal effect. The gist of the method: (§1)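 Tetracycline-induced HEK293 T-REx cells force-coupled to calcium signalling were incubated overnight at 30 C and dye-loaded at room temperature. Calcium flux over 180 s after compound addition flagged agonists; a further 180 s read after EC20 dopamine flagged potentiators.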

The target is the same in test [13]. Briefly: HTS Assay for Allosteric Agonists of the Human D1 Dopamine Receptor: Primary Screen for Potentiators (AID 488982). The essentials:
as §1

Test [14] has the same target. Put plainly: HTS Assay for Allosteric Agonists of the Human D1 Dopamine Receptor: Primary Screen for Antagonists (AID 488983).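 Note: calcium flux response to an EC80 dopamine challenge measured with no-wash dye; nearly all actives have a fitted effect of over 65% in size.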 Note: potency is the fitted concentration of half-maximal effect. The gist of the method:
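Calcium-flux read-out in inducible HEK293 T-REx cells expressing D1, dye-loaded 30–90 min at room temperature. Kinetic reads: 180 s after compound (agonist phase), then 180 s after an EC80 dopamine challenge.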

In test [15] the target is Beta-2 adrenergic receptor (Homo sapiens) (UniProt P07550). Put plainly: qHTS validation assay of beta-arrestin-biased ligands of beta2-adrenergic receptor (AID 485366). The gist of the method: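 Compound series up to 46 microM applied to beta2-AR/beta-arrestin Tango cells, 18 hr, 37 degrees C, 5% CO2. Read-out: tTA-driven luciferase luminescence, converted to %Activity; concentration-response curves assigned curve classes.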

Test [16] addresses ATP-dependent 6-phosphofructokinase (Trypanosoma brucei brucei) (UniProt O15648). Briefly: qHTS Validation Assay to Find Inhibitors of T. brucei phosphofructokinase (AID 485368). The note with it: T. brucei PFK enzyme assay, qHTS 7-point titration; at 57.5 µM (top of the series). The gist of the method:
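qHTS format, up to 57 uM. PFK 1.25 nM; F6P 0.5 mM; ATP 0.1 mM; 5 mM MgCl2, 0.01% Tween20, 0.1% BSA; 0.1 M TEA pH 8.0; 45 min RT; ADP-Glo readout; no-enzyme control = full inhibition.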

Each structure is given as a SMILES string. Inconclusive results are not listed. Activity calls are given as the source filed them. Unless noted, calls come from the whole dose curve; as a rule, active = well fitted curve in the direction sought with a large enough effect; inconclusive = small, poorly fitted or top-dose-only effect, or another doubt; inactive = no such curve, though single readings can be large; an effect the other way counts as inactive or inconclusive.

Sequence of Chromobox protein homolog 1 (Homo sapiens) (P83916 whole entry, looked up): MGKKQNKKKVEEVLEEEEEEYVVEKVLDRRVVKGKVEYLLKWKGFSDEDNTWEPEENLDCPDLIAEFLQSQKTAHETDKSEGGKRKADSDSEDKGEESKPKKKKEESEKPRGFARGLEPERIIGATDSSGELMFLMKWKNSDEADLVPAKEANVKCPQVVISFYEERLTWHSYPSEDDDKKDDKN
Sequence of Methanococcus maripaludis chaperonin (MmCpn) (Q6LX38 1-543): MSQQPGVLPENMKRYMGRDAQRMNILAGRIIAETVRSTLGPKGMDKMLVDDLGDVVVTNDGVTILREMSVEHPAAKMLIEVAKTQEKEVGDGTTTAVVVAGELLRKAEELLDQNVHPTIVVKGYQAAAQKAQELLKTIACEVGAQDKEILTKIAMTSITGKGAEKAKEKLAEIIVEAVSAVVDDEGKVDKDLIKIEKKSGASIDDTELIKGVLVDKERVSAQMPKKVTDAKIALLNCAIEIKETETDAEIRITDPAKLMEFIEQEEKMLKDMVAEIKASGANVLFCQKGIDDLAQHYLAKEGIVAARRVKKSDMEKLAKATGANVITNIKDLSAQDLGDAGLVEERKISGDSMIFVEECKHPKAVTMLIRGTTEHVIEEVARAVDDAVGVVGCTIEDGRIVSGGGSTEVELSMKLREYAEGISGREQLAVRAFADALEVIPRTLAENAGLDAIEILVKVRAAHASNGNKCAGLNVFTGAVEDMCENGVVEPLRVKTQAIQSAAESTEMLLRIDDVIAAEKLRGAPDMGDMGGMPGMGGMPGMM
Sequence of D(1A) dopamine receptor (Homo sapiens) (P21728 whole entry, looked up): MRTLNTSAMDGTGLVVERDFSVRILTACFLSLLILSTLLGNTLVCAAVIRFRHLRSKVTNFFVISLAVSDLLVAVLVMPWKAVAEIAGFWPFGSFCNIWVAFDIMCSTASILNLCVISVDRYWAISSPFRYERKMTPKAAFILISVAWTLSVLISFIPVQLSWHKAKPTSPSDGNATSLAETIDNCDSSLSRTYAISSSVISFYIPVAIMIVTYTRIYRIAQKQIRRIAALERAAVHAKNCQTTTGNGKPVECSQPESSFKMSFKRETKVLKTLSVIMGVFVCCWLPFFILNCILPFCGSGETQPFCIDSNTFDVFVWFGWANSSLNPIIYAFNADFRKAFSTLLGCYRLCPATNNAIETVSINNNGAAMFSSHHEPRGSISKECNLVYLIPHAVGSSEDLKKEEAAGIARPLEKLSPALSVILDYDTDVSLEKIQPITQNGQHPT
Sequence of Transient receptor potential cation channel subfamily V member 1 (Homo sapiens) (Q8NER1 whole entry, looked up): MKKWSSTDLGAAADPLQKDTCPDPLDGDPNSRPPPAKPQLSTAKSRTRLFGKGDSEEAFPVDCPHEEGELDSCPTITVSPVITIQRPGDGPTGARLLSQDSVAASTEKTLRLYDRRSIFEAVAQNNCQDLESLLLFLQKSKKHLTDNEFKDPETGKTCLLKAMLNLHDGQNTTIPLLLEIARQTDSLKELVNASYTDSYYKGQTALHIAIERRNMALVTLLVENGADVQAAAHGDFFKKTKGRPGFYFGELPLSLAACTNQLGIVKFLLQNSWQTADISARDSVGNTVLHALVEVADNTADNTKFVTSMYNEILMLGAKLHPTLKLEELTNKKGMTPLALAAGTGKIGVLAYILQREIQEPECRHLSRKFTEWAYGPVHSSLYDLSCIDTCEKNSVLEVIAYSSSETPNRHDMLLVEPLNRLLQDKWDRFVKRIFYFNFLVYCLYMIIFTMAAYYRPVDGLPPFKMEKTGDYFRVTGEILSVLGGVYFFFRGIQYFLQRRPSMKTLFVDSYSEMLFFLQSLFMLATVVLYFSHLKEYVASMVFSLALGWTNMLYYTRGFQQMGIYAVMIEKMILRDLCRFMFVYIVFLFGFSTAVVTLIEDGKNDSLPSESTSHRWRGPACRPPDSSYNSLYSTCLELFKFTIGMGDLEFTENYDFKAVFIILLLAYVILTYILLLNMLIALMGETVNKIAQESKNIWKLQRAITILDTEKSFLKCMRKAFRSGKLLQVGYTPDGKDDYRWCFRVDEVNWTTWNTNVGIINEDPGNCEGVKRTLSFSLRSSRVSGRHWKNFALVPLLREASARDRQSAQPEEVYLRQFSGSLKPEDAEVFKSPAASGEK
Sequence of DNA polymerase III PolC-type (Bacillus subtilis (strain 168)) (P13267 whole entry, looked up): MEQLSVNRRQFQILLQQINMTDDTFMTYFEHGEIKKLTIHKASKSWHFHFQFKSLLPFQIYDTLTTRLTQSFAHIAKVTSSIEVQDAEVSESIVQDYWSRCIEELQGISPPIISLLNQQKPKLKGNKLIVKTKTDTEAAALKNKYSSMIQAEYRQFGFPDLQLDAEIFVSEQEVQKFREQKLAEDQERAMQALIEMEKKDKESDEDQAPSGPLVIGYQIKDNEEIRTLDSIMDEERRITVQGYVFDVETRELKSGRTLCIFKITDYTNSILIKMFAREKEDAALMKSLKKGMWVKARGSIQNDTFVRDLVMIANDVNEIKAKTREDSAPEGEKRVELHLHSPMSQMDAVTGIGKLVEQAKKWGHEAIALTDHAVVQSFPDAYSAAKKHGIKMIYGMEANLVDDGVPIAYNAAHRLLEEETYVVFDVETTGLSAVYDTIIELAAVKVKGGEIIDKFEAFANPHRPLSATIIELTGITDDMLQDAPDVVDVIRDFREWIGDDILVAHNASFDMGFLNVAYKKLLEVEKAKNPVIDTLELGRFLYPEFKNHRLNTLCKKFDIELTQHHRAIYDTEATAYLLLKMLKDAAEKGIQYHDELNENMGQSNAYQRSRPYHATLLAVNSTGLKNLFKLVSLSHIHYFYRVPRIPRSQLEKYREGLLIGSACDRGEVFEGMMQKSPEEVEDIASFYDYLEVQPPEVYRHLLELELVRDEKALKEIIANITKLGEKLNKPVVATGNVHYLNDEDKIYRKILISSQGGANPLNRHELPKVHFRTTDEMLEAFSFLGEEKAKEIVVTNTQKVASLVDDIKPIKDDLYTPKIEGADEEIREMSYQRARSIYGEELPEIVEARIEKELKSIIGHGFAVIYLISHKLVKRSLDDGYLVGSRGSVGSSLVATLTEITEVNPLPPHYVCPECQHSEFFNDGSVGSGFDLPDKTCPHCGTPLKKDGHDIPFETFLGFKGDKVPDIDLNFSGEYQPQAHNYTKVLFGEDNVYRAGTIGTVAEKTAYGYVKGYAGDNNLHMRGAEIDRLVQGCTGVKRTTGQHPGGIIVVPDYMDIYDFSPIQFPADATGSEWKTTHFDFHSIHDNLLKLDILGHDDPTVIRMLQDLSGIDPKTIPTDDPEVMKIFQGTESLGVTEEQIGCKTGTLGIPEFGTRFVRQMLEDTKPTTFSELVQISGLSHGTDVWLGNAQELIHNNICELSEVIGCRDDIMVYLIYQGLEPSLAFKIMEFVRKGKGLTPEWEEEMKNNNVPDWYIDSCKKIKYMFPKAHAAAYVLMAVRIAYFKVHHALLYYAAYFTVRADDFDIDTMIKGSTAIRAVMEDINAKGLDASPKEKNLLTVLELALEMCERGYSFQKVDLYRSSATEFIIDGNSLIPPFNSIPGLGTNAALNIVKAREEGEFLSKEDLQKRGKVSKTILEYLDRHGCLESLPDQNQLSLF
Sequence of Thioredoxin reductase 1, cytoplasmic (Rattus norvegicus) (O89049 whole entry, looked up): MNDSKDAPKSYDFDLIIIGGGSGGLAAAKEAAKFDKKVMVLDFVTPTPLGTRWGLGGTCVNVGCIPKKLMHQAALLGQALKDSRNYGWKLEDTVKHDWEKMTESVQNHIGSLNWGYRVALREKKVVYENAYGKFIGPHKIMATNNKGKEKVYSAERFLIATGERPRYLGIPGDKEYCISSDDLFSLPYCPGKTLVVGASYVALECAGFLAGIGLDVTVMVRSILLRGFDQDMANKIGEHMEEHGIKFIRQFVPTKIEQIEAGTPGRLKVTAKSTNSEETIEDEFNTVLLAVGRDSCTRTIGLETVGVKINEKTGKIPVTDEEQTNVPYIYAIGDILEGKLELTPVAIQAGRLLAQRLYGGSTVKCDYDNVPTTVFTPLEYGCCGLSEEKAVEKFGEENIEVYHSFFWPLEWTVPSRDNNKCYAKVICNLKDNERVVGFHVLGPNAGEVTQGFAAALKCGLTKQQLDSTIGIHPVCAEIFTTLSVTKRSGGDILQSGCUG
Sequence of M-phase phosphoprotein 8 (Homo sapiens) (Q99549 whole entry, looked up): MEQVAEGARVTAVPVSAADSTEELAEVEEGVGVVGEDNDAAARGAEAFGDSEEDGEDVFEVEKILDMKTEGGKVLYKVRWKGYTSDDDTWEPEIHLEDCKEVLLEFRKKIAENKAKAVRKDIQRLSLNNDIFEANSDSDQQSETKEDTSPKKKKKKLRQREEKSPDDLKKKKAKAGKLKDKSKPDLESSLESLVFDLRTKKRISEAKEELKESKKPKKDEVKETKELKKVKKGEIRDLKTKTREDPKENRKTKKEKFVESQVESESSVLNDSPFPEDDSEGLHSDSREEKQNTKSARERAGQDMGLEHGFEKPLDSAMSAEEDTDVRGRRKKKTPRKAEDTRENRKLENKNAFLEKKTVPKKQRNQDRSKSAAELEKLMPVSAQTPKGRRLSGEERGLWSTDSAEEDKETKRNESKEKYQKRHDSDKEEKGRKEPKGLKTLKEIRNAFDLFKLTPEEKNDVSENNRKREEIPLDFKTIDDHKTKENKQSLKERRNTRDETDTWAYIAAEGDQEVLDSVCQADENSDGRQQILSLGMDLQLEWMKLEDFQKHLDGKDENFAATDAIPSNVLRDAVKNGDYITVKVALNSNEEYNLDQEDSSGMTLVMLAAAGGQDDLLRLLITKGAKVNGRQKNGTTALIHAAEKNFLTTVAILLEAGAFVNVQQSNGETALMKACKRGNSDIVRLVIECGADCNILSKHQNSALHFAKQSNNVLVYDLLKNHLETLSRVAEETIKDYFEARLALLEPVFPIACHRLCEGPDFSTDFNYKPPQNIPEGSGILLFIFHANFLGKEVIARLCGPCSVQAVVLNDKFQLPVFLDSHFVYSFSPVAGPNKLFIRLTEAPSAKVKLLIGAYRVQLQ

Take `C#CCOC(=O)C1=CCCN(C)C1`: the Potency result in test [1], in [4], in test [6], in test [7], in test [8] and in test [12] was “inactive” in each case. Also, the Potency result in [14] is “inactive”. The molecule was classed as inactive in test [2], in test [3], in test [5], in test [9], in [10] and in test [11]. In addition, in [13], the result was inactive.

Turning to `COC(=O)[C@@H](N)CCCN=C(N)N[N+](=O)[O-]`, the Potency result in test [1], in [6], in test [7], in [8], in test [12] and in test [14] was “inactive” each time. Moreover, the call in test [2], in test [3], in [15], in [16], in [5] and in test [9] was inactive. The result in test [13] was inactive.

As for `CCCN(CCC)[C@@H]1CCc2ccc(O)cc2C1`, the Potency result in test [1], in [4], in test [6], in test [7], in test [8] and in [12] was “inactive” each time. Also, the call in test [2], in [3], in test [16], in test [5], in [9] and in test [10] was inactive. Moreover, the molecule was classed as inactive in test [11] and in test [13]. Moreover, the Potency in test [14] was 10000 nM (active).

Turning to `O=C1CCCN1CC#CCN1CCCC1`, the Potency result in test [1], in [4], in test [6], in test [7], in test [8] and in test [12] was “inactive” in each case. Further, the Potency result in test [14] is “inactive”. In addition, the outcome in test [2], in test [3], in test [15], in [5], in test [9] and in [10] was inactive. The outcome in test [11] was inactive.

For `CNCCc1ccc(O)c(O)c1`, the Potency entry in test [1], in [4] and in test [7] was “inactive” each time. Further, the call in test [2], in test [3], in test [5], in test [9], in test [10] and in test [11] was inactive. For the same molecule, the result in test [13] was inactive. Further, the Potency in [6] is 13400 nM (active); in test [12], 282 nM (active); in test [14] it was 251 nM (active).

As for `CC(=O)NCCc1c[nH]c2ccccc12`, the Potency result in test [1], in [4], in test [6], in test [7], in test [12] and in test [14] was “inactive” each time. Further, the call in test [2], in [3], in [5], in test [9], in [10] and in test [11] was inactive. Further, in test [13], the result was inactive.

`CC[C@@]1(O)C(=O)OCc2c1cc1n(c2=O)Cc2cc3ccccc3nc2-1`: the Potency entry in test [1], in [6], in test [7], in test [12] and in test [14] was “inactive” each time. Also, the call in test [2], in [16], in test [5], in test [9], in [10] and in test [11] was inactive. Besides, the outcome in test [13] was inactive. Moreover, the Potency in test [4] was 2330 nM (active).
